# Assay outcomes: PubChem BioAssay, National Center for Advancing Translational Sciences (NCATS)
# MARV entry inh – blocks Marburg virus binding to or entry into cells; Marburg virus pseudotyped entry inhibition, cell reporter; Potency, µM (top dose mostly 37.8 µM), inactives show at the top dose activity change, negative = inhibition, usual class: inhibitors; actives 1.8% (n = 300,000); calls by dose curve; tested in HEK293 cells
# VACV Venus inh – vaccinia inhibition (Venus reporter) | Vaccinia virus Venus reporter expression, fluorescence | actives 0.46% (n = 330,000) | AID 720580 | Potency, µM (titrated, usually from 36.5 µM), for the others: at the top dose activity change, negative = inhibition, most hits filed as inhibitors; calls by dose curve; tested in A549 cells; note: nearly all actives have a fitted effect of over 30% in size
# LASV entry inh – Lassa virus entry inhibition | Potency, µM (doses to about 37.9 µM), for the others: at the highest dose activity change, negative = inhibition, usual class: inhibitors | actives 1.2% (n = 300,000) | Lassa virus pseudotype entry inhibition, cell reporter; calls by dose curve; tested in HEK293 cells; note: nearly all actives have a fitted effect of over 50% in size
# HCV inh – HCV inhibition; Huh7.5.1 HCVcc-Cre infection, luciferase reporter, 44 h; Potency, µM (doses to about 41.8 µM), for the others: top-dose activity change, negative = inhibition, usual class: inhibitors; actives 3.4% (n = 340,000); active = well fitted inhibition curve with a large enough effect; inconclusive = small, poorly fitted or top-dose-only effect, or another doubt; inactive = no such curve, though single readings can be large or run the other way
#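 HCVcc-Cre virus at an moi near 0.5 was added right after compound to cells cultured 4 h from seeding (1,000 cells/well). Luciferase activity was determined 44 h later, 15 min after substrate addition at RT.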
# VACV mCherry inh – inhibitors of vaccinia virus infection (mCherry reporter signal). Vaccinia virus mCherry reporter infection, fluorescence. Potency, µM (doses to about 36.5 µM), inactives show at the top dose activity change, negative = inhibition, hits mostly inhibitors. actives 0.63% (n = 310,000); calls by dose curve; tested in A549 cells; note: nearly all actives have a fitted effect of over 35% in size
# * = called active by the depositor; i = inactive; u = inconclusive; x = no result shown; ! = not active in a repeat; [ ] = another dose, or the depositor's remark. The list is not random: actives were taken first. Their share in the collection is about 4.6%. % is set by controls: 0 for no effect and ±100 for the full control effect; potency is the fitted concentration of half-maximal effect.
SMILES,MARV entry inh,VACV Venus inh,LASV entry inh,HCV inh,VACV mCherry inh
Cc1ccc(N2CCN(C(=O)c3cc(-c4ccc(F)cc4)[nH]c3C)CC2C)cc1 (stereo not drawn),u,u,u,11µM*,10µM*
COC(=O)C1=CN(CC2CCCO2)C=C(C(=O)OC)C1c1ccsc1 (stereo not drawn),11%,x,-2%,8%,x
Cc1oc(-c2ccc(Cl)cc2)nc1CN1CCCC(C(=O)NCc2ccc(Cl)cc2)C1 (stereo not drawn),9%[46.1 µM],-16%,10%[46.1 µM],x,-21%
CC(C)C1=Nc2nc(N)nn2C(=O)C1,4%,x,x,x,x
COC(=O)[C@@]12OC[C@]34[C@H]([C@@H](O)[C@@H]1O)[C@@]1(C)C(=O)C(O[C@@H]5OC(CO)[C@@H](O)[C@@H](O)[C@@H]5O)=C[C@@H](C)[C@@H]1C[C@H]3OC(=O)[C@H](OC(=O)/C=C(\C)C(C)(C)OC(C)=O)[C@@H]24 (stereo partly drawn),x,8.9µM*,x,11µM*,8.9µM*
Cc1cc(OCCCCNC(C)C)cc(C(C)C)c1,15µM*,-18%,u,u,u
CCOC(=O)c1c(C)nc2sc(C(=O)Nc3ccc(OC)cc3)c(N)c2c1-c1ccc(OC)cc1,u,u,u,3.5µM*,u
O=C(CSc1c2c(nc3cc(Cl)ccc13)CCCC2)NCc1ccccc1Cl,u,-20%,u,x,-17%
CCN1/C(=C/C=C/c2oc3ccc(-c4ccccc4)cc3[n+]2CC)Oc2ccc(-c3ccccc3)cc21,2.5µM*,x,4.5µM*,0.89µM*,169%
CCOC(=O)C1=C(CNCc2ccc(Cl)cc2)NC(=O)NC1c1ccccc1 (stereo not drawn),-27%[46.1 µM],-4%,-22%[46.1 µM],x,-7%
Cc1ccc(-c2nnc(Nc3ccc(O)cc3)c3ccccc23)cc1S(=O)(=O)NCC1CCCO1 (stereo not drawn),10%[46.1 µM],-25%,-24%[46.1 µM],x,u
CCOC(=O)c1c(NC(=O)c2nn(CC)cc2Br)c(C#N)nn1-c1ccccc1,u,-8%,-27%[14.3 µM],11µM*,-16%
CC(C)(C)C1CCc2nc(NC(=O)COc3ccc(F)cc3)sc2C1 (stereo not drawn),u,-13%,19%[46.1 µM],x,-17%
CCC(=O)N1CCCc2cc(S(=O)(=O)N3CCCc4ccccc43)ccc21,-16%,u,-5%,10µM*,-14%
COc1ccc(C(=O)c2ccc(Cl)cc2)cc1,13%,-12%,4%,u,x
CCOC(=O)c1c(NC(=O)CNCC(O)CO)sc(C)c1C (stereo not drawn),1%,-5%,0%,u,x
Cc1ccc(S(=O)(=O)N2CCCCC2)cc1C(=O)NCCC1=CCCCC1,u,-8%,u,u,i
Cc1occc1C(=O)Nc1cccc(-c2nc(CNC(=O)c3cc(-c4ccccc4)n[nH]3)c(C)o2)c1,x,-23%,x,x,-24%
CCCCC1CCC(C(=O)N(CC(C)C)c2c(N)n(CCCC)c(=O)[nH]c2=O)CC1 (stereo not drawn),-6%,-6%,17%[46.1 µM],u,-12%
C[n+]1c2cc(N)ccc2cc2ccc(N)cc21,x,u,x,1.4µM*,5.6µM*
COc1ccc(S(=O)(=O)Nc2ccc(C)cc2)cc1N(C)S(=O)(=O)c1ccc(Cl)cc1,u,18µM*,u,8.9µM*,u
CC(NC(=O)Cn1ccsc1=N)C12CC3CC(CC(C3)C1)C2 (stereo not drawn),10µM*,-11%,u,-16%,i
Cc1ccc(NC(=O)CN2C(=O)COc3ccc(S(=O)(=O)N4CCOCC4)cc32)c(Cl)c1,x,-9%,1%[46.1 µM],x,-3%
CN(C)CC/C=C1/c2ccccc2COc2ccccc21,x,-9%,x,x,-18%
COc1ccc(CCNC(=O)c2ccc(N(C)S(=O)(=O)c3ccccc3)cc2)cc1,-17%[46.1 µM],-16%,-7%,u,-15%
SMILES,MARV entry inh,VACV Venus inh,LASV entry inh,HCV inh,VACV mCherry inh
O=C(NCc1ccncc1)c1cnn(-c2nccc(-c3cccs3)n2)c1C1CC1,x,-5%,x,x,-13%
CC/C(=N\N1CCCCCC1)c1c(O)n(-c2ccc(C)cc2)c(=O)[nH]c1=O,11%,-18%,0.4µM*,4%,i
O=S1(=O)CCOC[C@H](c2ccccc2)N1Cc1ccc(F)cc1,x,-21%,x,x,-26%
COc1ccc(C(=O)N/C(=C/c2cccs2)c2nc3ccccc3[nH]2)cc1OC,-38%,-15%,-2%,0%,0%
CCN(CC)S(=O)(=O)c1ccc(C)c(NC(=O)/C=C/c2cccs2)c1,u,-28%,u,10µM*,-19%
COc1ccc(Nc2nc(-c3ccccc3O)nc3ccccc23)cc1,u,u,-21%,u,u
COc1ccc(-n2c(C)cc(/C=N/Nc3nc(N4CCOCC4)nc(N4CCOCC4)n3)c2C)cc1,7.3µM*,-10%,u,-29%,-14%
O=C(NCc1ccccc1)C(c1ccccc1)N(Cc1ccc2c(c1)OCO2)C(=O)Cc1cccs1 (stereo not drawn),u,-30%,13µM*,u,u
COc1ccc(C(=O)NCCSc2ccccn2)cc1,u,-38%,14µM*,9%,x
COCCOc1ccc(C(F)(F)F)cc1Nc1nc2ccccc2o1,15%,-23%,-16%,14µM*,u
O=Cc1ccc2[nH]ccc2c1,x,-5%,x,x,-15%
COc1cccc(-c2sc3ccc(OC)cc3c2C#CC2(O)CCCCC2)c1,x,-24%,x,u,-19%
Cc1cc(C)nc(NC(=NCCc2c[nH]c3ccccc23)NC(=O)c2ccco2)n1,11µM*,u,u,u,u
N/C(=N\NS(=O)(=O)c1ccccc1C(F)(F)F)c1ccccn1,x,x,x,13%,x
C=CCCCC=C(C)[C@H](OCc1ccc(OC)cc1)[C@H](CCC=C(C)C(N)=O)OC,10%[14.2 µM],x,x,x,x
c1ccc(CCn2c3ccccc3c3nnc(SCc4ccc5nonc5c4)nc32)cc1,3.3µM*,7%,5.8µM*,u,-20%
O=C(NCCCN1CCCC1)c1ccc(CSCc2cccc(Cl)c2)o1,u,x,-4%,10µM*,x
CCCCCCCCCCC[N+](C)(C)CC/C=C1/c2ccccc2Sc2ccc(Cl)cc21,x,11µM*,x,-28%,u
O=C(Cc1cccc2ccccc12)Nc1cc(Cl)ccc1C(=O)O,1%[46.1 µM],-8%,2%[46.1 µM],9%,i
NC(=O)CNCCC(c1ccccc1)c1ccccc1,11µM*!,-15%,-2%,-14%,-19%
Cn1cc(/C=C/c2cc[n+](C)cc2)c2cc(F)ccc21,u,-16%,u,0.56µM*,-17%
Cc1cc(C)cc(NC(=O)/C=C/c2ccc([N+](=O)[O-])s2)c1,-20%,-6%,-16%,u,-30%
COCCC1CCCCN1Cc1nc(N2CCCCC2)c2cc(OC)c(OC)cc2n1 (stereo not drawn),x,-1%,x,x,-15%
CCOC(=O)c1c(C)oc2c1c(C(c1cccnc1)N1CCOCC1)c(O)c1ccccc12 (stereo not drawn),16%,-26%,-4%,u,-11%[1.46 µM]
COc1cc(Cl)c(C)cc1NC(=O)Cn1cc(S(=O)(=O)N2CCC(C)CC2)c2ccccc2c1=O,-15%[46.1 µM],-8%,0%[46.1 µM],x,-18%
CN(c1ccc(C(=O)NCCSC(C)(C)C)cc1)S(=O)(=O)c1ccccc1,-17%,-17%,23µM*,-27%,i
